About 2,000 (36%) of roughly 5,500 compounds were called active. Another 18% or so got no clear call; they are omitted. No stated cut-off is given here; in the data, active means normalized growth mostly below about 0.91 (no sharp cut-off); inconclusive means no clear call, values can overlap the other calls; inactive means mostly above about 0.92. This is one part of the list.
Assay: chemical genetic growth profiling, strain panel (AID 1159580);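 further: tested at 20 µM; growth read once vehicle control cultures reached saturation at 30 °C; 1 = growth at the plate median or of vehicle wells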
Conditions: S. cerevisiae deletion strains, growth OD

Measured: normalized growth

O=C(O)CCCC[C@@H]1CCSS1
inactive: locus YAL013W, strain DEP1, stronger effect = lower value 0.962 | locus YAL040C, strain CLN3, stronger effect = lower value 0.933 | locus YCL061C, strain MRC1 (second series), stronger effect = lower value 0.979 | locus YDR150W, strain NUM1, stronger effect = lower value 0.996 | locus YDR363W, strain ESC2, stronger effect = lower value 0.971 | locus YER002W, strain NOP16, stronger effect = lower value 0.968 | locus YGR229C, strain SMI1, stronger effect = lower value 0.957 | locus YMR307W, strain GAS1, stronger effect = lower value 0.962 | locus YNL153C, strain GIM3, stronger effect = lower value 1.01 | locus YNL175C, strain NOP13, stronger effect = lower value 0.979 | locus YNL197C, strain WHI3, stronger effect = lower value 0.972 | locus YNL224C, strain SQS1, stronger effect = lower value 0.977 | locus YOR083W, strain WHI5 (second series), stronger effect = lower value 0.937 | locus YPL055C, strain LGE1, stronger effect = lower value 0.989

Reference: PubChem BioAssay AID1159580 (chemical genetic matrix, 2015)
